The values that follow come from article PMC3218832.

In one experiment the target is RELARELA (p65 homodimer) (Homo sapiens, UniProt Q04206 1-307). The experiment can be described thus: protein binding microarray; high values mean tight binding. The following applies: dsDNA, one strand shown.
Sequence of RELARELA (p65 homodimer) (Q04206 1-307): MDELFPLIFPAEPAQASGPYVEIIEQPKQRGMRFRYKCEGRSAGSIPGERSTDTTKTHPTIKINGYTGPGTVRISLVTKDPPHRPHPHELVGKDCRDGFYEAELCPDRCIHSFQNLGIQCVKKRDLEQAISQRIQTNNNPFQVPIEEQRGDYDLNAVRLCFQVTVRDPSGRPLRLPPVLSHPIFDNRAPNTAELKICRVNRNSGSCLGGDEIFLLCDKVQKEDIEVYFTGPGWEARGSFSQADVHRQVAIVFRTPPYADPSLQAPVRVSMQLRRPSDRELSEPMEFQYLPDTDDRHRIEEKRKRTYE
In turn, AGATGGCTCCC had a binding signal of -0.478 z-score.

The sequence AGATTGACCCT had a binding signal of -0.149 z-score.

AGAAAGTCCCC yielded a binding signal of 1.93 z-score.

Sequence GGGTAAGTCCT came in with a binding signal of 1.28 z-score.

For the sequence GGGAACGCCCT, the binding signal is 0.932 z-score.

Regarding GAGAGCGCCCT, the binding signal is -0.857 z-score.

As for CGAATGATCCT, the binding signal was -0.807 z-score.

Take GAGGTAGTCCC: the binding signal was 0.343 z-score.

For the sequence AGAATAATCCT, the binding signal was -0.568 z-score.

On to AAGAGCATCCT, for which the binding signal was -0.702 z-score.

CGGGAACTCCT gave a binding signal of 1.67 z-score.

AAAAATTCCCC registered a binding signal of 3.28 z-score.

On to AGGTGCACCCC, for which the binding signal was -0.368 z-score.

In turn, GAATGATCCCC gave a binding signal of -0.194 z-score.

In the case of CAGTGGCTCCC, the binding signal is -0.478 z-score.

GAGAGGGTCCC came in with a binding signal of -0.00134 z-score.

In turn, GGAAGACTCCT displayed a binding signal of -0.12 z-score.

On to GAATATTCCCT, for which the binding signal worked out at 1.37 z-score.

AGGAAGCCCCC: the binding signal was found to be 0.317 z-score.

Sequence CAAGTCACCCC displayed a binding signal of -0.939 z-score.

As for GAGGGCTCCCC, the binding signal was -0.357 z-score.

For AAGTTGATCCC, the binding signal was -0.64 z-score.

Sequence CAAGGTACCCT yielded a binding signal of -0.567 z-score.

Regarding GAAGTGCTCCT, the binding signal was -0.661 z-score.

On to GGAGGACCCCT, for which the binding signal is -0.648 z-score.

The sequence GGAATATCCCT displayed a binding signal of 2.04 z-score.

AGAAGCATCCC yielded a binding signal of -0.382 z-score.

AGGAAACTCCT registered a binding signal of 2.04 z-score.

Sequence CAGTAGGTCCC registered a binding signal of 0.28 z-score.

With GGGTTACTCCC, the binding signal stood at 0.497 z-score.

CGGGACTCCCC showed a binding signal of 1.91 z-score.

Take CGGTAAACCCT: the binding signal was 0.285 z-score.

AAGAGGCCCCT displayed a binding signal of -0.777 z-score.

GGATAGGTCCC displayed a binding signal of -0.076 z-score.

CAGTGCATCCT showed a binding signal of -0.475 z-score.

The sequence GAATGAGCCCT had a binding signal of -1.06 z-score.

GAATATCCCCC came in with a binding signal of 0.817 z-score.

In turn, CAAGGTTCCCC came in with a binding signal of 0.544 z-score.

Another experiment deals with p50p50 homodimer (Homo sapiens, UniProt P19838 7-356). Described as above. The following applies: dsDNA, one strand shown.
Sequence of p50p50 homodimer (P19838 7-356): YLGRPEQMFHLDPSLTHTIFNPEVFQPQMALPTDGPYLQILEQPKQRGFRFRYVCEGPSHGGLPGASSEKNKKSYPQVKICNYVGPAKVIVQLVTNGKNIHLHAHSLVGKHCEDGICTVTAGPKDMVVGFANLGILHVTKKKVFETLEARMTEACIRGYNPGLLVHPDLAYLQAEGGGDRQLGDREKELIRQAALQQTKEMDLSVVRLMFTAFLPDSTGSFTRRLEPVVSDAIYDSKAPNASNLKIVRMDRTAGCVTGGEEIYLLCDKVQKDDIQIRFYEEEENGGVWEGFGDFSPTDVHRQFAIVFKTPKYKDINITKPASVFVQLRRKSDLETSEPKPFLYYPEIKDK
As for AGATGGCTCCC, the binding signal was -1.77 z-score.

On to AGATTGACCCT, for which the binding signal was -0.594 z-score.

Regarding AGAAAGTCCCC, the binding signal was 1.38 z-score.

The sequence GGGTAAGTCCT yielded a binding signal of 0.161 z-score.

GGGAACGCCCT yielded a binding signal of -0.126 z-score.

GAGAGCGCCCT displayed a binding signal of -1.91 z-score.

Regarding CGAATGATCCT, the binding signal was -1.92 z-score.

The sequence GAGGTAGTCCC had a binding signal of 0.907 z-score.

With AGAATAATCCT, the binding signal was -1.24 z-score.

The sequence AAGAGCATCCT yielded a binding signal of -1.75 z-score.

CGGGAACTCCT came in with a binding signal of 0.314 z-score.

As to AAAAATTCCCC, the binding signal turned out to be 1.42 z-score.

Turning to AGGTGCACCCC, the binding signal turned out to be 0.235 z-score.

GAATGATCCCC displayed a binding signal of 0.816 z-score.

Sequence CAGTGGCTCCC yielded a binding signal of -1.44 z-score.

Turning to GAGAGGGTCCC, the binding signal was -0.361 z-score.

On to GGAAGACTCCT, for which the binding signal is -1.87 z-score.

Turning to GAATATTCCCT, the binding signal stood at 1.19 z-score.

Consider AGGAAGCCCCC, for which the binding signal came to 1.14 z-score.

In the case of CAAGTCACCCC, the binding signal was -0.66 z-score.

In turn, GAGGGCTCCCC returned a binding signal of 0.0285 z-score.

The sequence AAGTTGATCCC displayed a binding signal of -0.815 z-score.

Regarding CAAGGTACCCT, the binding signal was -0.267 z-score.

GAAGTGCTCCT displayed a binding signal of -1.67 z-score.

For GGAGGACCCCT, the binding signal is -0.192 z-score.

GGAATATCCCT gave a binding signal of 0.687 z-score.

In the case of AGAAGCATCCC, the binding signal is -1.4 z-score.

For AGGAAACTCCT, the binding signal was -0.999 z-score.

Sequence CAGTAGGTCCC showed a binding signal of -0.303 z-score.

On to GGGTTACTCCC, for which the binding signal was determined as 0.249 z-score.

As for CGGGACTCCCC, the binding signal worked out at 0.81 z-score.

Sequence CGGTAAACCCT yielded a binding signal of -0.188 z-score.

For AAGAGGCCCCT, the binding signal amounted to 0.359 z-score.

For the sequence GGATAGGTCCC, the binding signal was -0.336 z-score.

Regarding CAGTGCATCCT, the binding signal was -2.12 z-score.

The sequence GAATGAGCCCT showed a binding signal of -1.39 z-score.

Take GAATATCCCCC: the binding signal was 1.35 z-score.

Consider CAAGGTTCCCC, for which the binding signal stood at 1.15 z-score.
